Assay [1] is described as follows: A CellTox Green Cytotoxicity Assay to monitor cytotoxicity in HEK293 cells - 32 hour (AID 1224881). Also: nearly all actives have a fitted effect of over 40% in size. Also: potency is read from the fitted curve at half-maximal effect. Summed up: (§1)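 Real-time, in one plate: 600 HEK293 cells/well with dead-cell DNA dye, pinned compound after 5 h, 37 C incubation over 40 h; viable cells give no appreciable fluorescence.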
Assay [2] can be described thus: A CellTox Green Cytotoxicity Assay to monitor cytotoxicity in HepG2 cells - 0 hour (AID 1224882). Also: nearly all actives have a fitted effect of over 35% in size. Put shortly:
(§2)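 Cytotoxicity was tracked as dead-cell DNA fluorescence in HepG2 cells treated with test compounds at 37 C; each time-point value comes from one kinetic series spanning 0, 8, 16, 24, 32 and 40 h.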

A short description of assay [3]: A CellTox Green Cytotoxicity Assay to monitor cytotoxicity in HepG2 cells - 32 hour (AID 1224883). Also: nearly all actives have a fitted effect of over 50% in size. Also: potency is read from the fitted curve at half-maximal effect. Put shortly: as §2
Assay [4] in a line: A CellTox Green Cytotoxicity Assay to monitor cytotoxicity in HEK293 cells - 8 hour (AID 1224884). Also: nearly all actives have a fitted effect of over 35% in size. Also: potency is read from the fitted curve at half-maximal effect. Put shortly: as §1
A short description of assay [5]: qHTS RealTime-Glo MT Cell Viability Assay in HepG2 cells - 16 hour (AID 1224885). Also: nearly all actives have a fitted effect of over 50% in size. Also: potency is read from the fitted curve at half-maximal effect. Put shortly: (§3)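 Luminescence read-out: viable HepG2 cells reduce a prosubstrate to a NanoLuc substrate, giving a signal proportional to live cell number. Reads taken at 0, 8, 16, 24, 32 and 40 h of compound exposure at 37 C.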
Background: qHTS replaces the single test concentration by a dilution series.

The nature of assay [6]: qHTS RealTime-Glo MT Cell Viability Assay in HEK293 cells - 24 hour (AID 1224886). Also: nearly all actives have a fitted effect of over 50% in size. Also: potency is read from the fitted curve at half-maximal effect. Put shortly: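 Nonlytic real-time viability readout: viable cells convert prosubstrate to NanoLuc substrate, giving luminescence proportional to live cell number. HEK293, 600 cells/well, compound added after 5 h, continuous culture at 37 C.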
A short description of assay [7]: A CellTox Green Cytotoxicity Assay to monitor cytotoxicity in HEK293 cells - 16 hour (AID 1224888). Also: nearly all actives have a fitted effect of over 35% in size. Also: potency is read from the fitted curve at half-maximal effect. Summed up:
as §1

Assay [8] is described as follows: A CellTox Green Cytotoxicity Assay to monitor cytotoxicity in HepG2 cells - 8 hour (AID 1224890). Also: nearly all actives have a fitted effect of over 45% in size. Also: potency is read from the fitted curve at half-maximal effect. Put shortly: as §2
The nature of assay [9]: qHTS assay to identify small molecule antagonists of the estrogen receptor alpha (ER-alpha) signaling pathway using the BG1 cell line in the presence of 0.1 nM 17-beta-estradiol - cell viability counter screen (AID 1259241). Also: nearly all actives have a fitted effect of over 40% in size. Put shortly: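 Estradiol-stimulated (0.1 nM) VM7Luc4E2 cells exposed to compounds 22 hr; viability measured by fluorescence of cleaved CellTiter-Fluor substrate after 30 min.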

Assay [10] can be described thus: qHTS assay to identify small molecule antagonists of the androgen receptor (AR) signaling pathway using the MDA cell line in the presence of 0.5 nM R1881 - cell viability counter screen (AID 1259242). Also: nearly all actives have a fitted effect of over 45% in size. Also: potency is read from the fitted curve at half-maximal effect. Put shortly:
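Cells seeded at 3,000/well and allowed 5 hr at 37C, 0% CO2 before compound transfer and R1881 (0.5 nM final) addition; 16 hr later, live-cell protease fluorescence indicated cytotoxicity.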

The target of assay [11] is Estrogen receptor (Homo sapiens) (UniProt P03372). The experiment in a line: qHTS assay to identify small molecule antagonists of the estrogen receptor alpha (ER-alpha) signaling pathway using the BG1 cell line in the presence of 0.1 nM 17-beta-estradiol (AID 1259244). Also: nearly all actives have a fitted effect of over 50% in size. Also: potency is read from the fitted curve at half-maximal effect. Put shortly: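 Luciferase signal from VM7Luc4E2 ERE-reporter cells, co-dosed with test compound and 0.1 nM final 17beta-estradiol for 22 h, read with ONE-Glo.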
Estrogen receptor (Homo sapiens), sequence (P03372 whole entry, looked up): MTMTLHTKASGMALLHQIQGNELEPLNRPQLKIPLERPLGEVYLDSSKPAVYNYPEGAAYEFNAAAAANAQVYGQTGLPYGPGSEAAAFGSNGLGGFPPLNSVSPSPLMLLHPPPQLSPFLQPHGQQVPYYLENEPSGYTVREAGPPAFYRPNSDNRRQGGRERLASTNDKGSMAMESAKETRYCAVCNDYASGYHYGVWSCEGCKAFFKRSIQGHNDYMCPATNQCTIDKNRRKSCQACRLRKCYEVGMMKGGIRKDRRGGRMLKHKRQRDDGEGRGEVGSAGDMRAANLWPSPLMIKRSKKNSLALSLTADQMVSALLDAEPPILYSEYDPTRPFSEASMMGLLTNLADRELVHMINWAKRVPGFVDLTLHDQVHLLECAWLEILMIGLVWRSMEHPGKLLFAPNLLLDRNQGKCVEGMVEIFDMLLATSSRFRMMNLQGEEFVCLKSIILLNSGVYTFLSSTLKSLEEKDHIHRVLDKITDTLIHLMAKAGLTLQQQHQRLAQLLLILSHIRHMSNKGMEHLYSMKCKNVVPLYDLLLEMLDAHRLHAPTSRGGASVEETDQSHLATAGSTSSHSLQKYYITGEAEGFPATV

Assay [12] in a line: qHTS assay to identify small molecule phospholipidosis (PLD) inducers (AID 1259344; active = well fitted curve in the direction sought with a large enough effect; an effect the other way counts as inactive or inconclusive). Put shortly:
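After 4 h attachment on collagen I, HepG2 cells were dosed with compound alongside LipidTOX Red, kept 24 h at 37 C, fixed, and imaged for lamellar phospholipid pits.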

Assay [13] can be described thus: qHTS assay to identify small molecule HDAC inhibitors (AID 1259364).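 Also: wild-type HCT-116 cells with endogenous class I/II HDAC activity; top concentration of the series differs between compounds; nearly all actives have a fitted effect of over 45% in size.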 Put shortly: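 HCT-116 wt cells, 1,500/well, overnight attach. Compounds (DMSO) 2 h, 37 °C. HDAC-Glo I/II, 30 min RT. Luminescence.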
Assay [14] is described as follows: qHTS assay to identify small molecule HDAC inhibitors - cell viability counter screen (AID 1259365). Put shortly:
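After overnight seeding at 1,500 cells per well, wild-type HCT-116 cultures took up compounds in DMSO for 2hr at 37 C. Viable cell content came from luminescence with CellTiter-Glo.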

The nature of assay [15]: qHTS assay to identify small molecule agonists of the sonic hedgehog signaling (Shh) pathway - cell viability counter screen (AID 1259366). Also: nearly all actives have a fitted effect of over 50% in size. Also: potency is read from the fitted curve at half-maximal effect. Summed up: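 Same-well cytotoxicity read. Gli1-Luc reporter 3T3 cells; compounds 24hr, 37C/5% CO2; CellTiter-Fluor fluorescence.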
Assay [16] is described as follows: qHTS assay to identify small molecule antagonists of the sonic hedgehog signaling (Shh) pathway - cell viability counter screen (AID 1259367). Also: nearly all actives have a fitted effect of over 55% in size. Also: potency is read from the fitted curve at half-maximal effect. Summed up:
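Conditioned medium drove Shh signaling in 3T3 Gli1-Luc cells exposed to compounds at 37C and 5% CO2. Viability was determined from CellTiter-Fluor fluorescence, with reagent incubated 1 hr after 23 hr of treatment.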

Assay [17] in a line: qHTS assay to identify small molecule agonists of the sonic hedgehog signaling (Shh) pathway (AID 1259368; calls by dose curve;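 also: NIH/3T3-derived 3T3Gli1-Luc cells carrying a stable Gli1-driven firefly luciferase reporter; series mostly up to about 92 µM; nearly all actives have a fitted effect of over 15% in size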). Summed up: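 Following a 24 hr incubation with DMSO-dissolved compounds at 37 C, 5% CO2, Gli1-Luc NIH/3T3-derived cells received luciferase reagent for 30 min at room temperature prior to luminescence measurement.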
The nature of assay [18]: qHTS RealTime-Glo MT Cell Viability Assay in HEK293 cells - 8 hour (AID 1224887). Summed up: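 Kinetic, non-lysing viability readout. Seed HEK293 (600/well) with reagent, incubate 5 h at 37 C/5% CO2, pin 23 nL compound in DMSO, incubate at 37 C, read luminescence at 0, 8, 16, 24, 32, 40 h.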
Assay [19] can be described thus: qHTS RealTime-Glo MT Cell Viability Assay in HepG2 cells - 0 hour (AID 1224889). Also: nearly all actives have a fitted effect of over 50% in size. Put shortly: as §3
In assay [20] the target is Androgen receptor (Homo sapiens) (UniProt P10275). The experiment in a line: qHTS assay to identify small molecule antagonists of the androgen receptor (AR) signaling pathway using the MDA cell line in the presence of 0.5 nM R1881 (AID 1259243). Also: nearly all actives have a fitted effect of over 50% in size. Summed up:
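Luminescence from an AR/GR-responsive MMTV-luciferase construct in MDA-kb2 breast carcinoma cells, read 30 min after ONE-Glo, following 16 hr co-treatment with compounds and 0.5 nM R1881.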

The values below come from PubChem BioAssay (Tox21).

Values joined by “and” are separate entries in the source; they are usually repeats but may differ in a detail not shown here. Equal values may be shown once. Inconclusive results are not listed. Active and inactive are the calls of the source. Unless noted, calls follow the shape of the dose curve; as a rule, active = well fitted curve in the direction sought with a large enough effect in the repeat runs; inconclusive = weak or mixed curves; inactive = no such curve, though single readings can be large; an effect the other way counts as inactive or inconclusive.
% is scaled to controls: 0 for no effect and ±100 for the full control effect.

Androgen receptor (Homo sapiens), sequence (P10275 whole entry, looked up): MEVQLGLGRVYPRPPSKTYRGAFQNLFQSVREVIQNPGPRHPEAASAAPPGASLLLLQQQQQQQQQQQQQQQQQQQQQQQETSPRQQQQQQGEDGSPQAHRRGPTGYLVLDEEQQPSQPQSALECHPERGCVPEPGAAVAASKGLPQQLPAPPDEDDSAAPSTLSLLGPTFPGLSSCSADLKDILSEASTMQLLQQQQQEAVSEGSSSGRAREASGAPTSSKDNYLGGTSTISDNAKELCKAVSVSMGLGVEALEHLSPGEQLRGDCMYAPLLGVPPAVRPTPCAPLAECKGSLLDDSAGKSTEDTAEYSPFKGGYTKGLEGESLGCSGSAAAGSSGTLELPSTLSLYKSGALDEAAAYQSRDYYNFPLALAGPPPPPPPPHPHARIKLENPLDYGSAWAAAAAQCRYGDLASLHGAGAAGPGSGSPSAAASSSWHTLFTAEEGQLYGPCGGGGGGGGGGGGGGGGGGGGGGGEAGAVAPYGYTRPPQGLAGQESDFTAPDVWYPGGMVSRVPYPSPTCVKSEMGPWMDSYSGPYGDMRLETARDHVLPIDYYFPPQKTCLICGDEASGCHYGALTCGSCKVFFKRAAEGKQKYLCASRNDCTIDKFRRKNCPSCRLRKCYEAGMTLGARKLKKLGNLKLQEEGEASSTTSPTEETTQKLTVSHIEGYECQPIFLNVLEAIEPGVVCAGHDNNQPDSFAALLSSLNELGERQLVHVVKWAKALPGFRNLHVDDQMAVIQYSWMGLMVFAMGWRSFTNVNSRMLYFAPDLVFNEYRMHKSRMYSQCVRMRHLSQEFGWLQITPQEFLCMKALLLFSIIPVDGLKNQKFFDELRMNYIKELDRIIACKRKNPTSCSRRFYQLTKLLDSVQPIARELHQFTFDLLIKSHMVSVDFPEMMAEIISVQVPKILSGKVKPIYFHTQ

Take `CCc1nc(N)nc(N)c1-c1ccc(Cl)cc1`: the Potency result in assay [1], in assay [2], in assay [3], in assay [4], in assay [5] and in assay [6] was “inactive” in each case. For the same compound, the Potency entry in [7], in assay [8], in assay [9], in assay [10], in assay [12] and in assay [13] was “inactive” throughout. Besides, the Potency result in assay [14], in assay [15] and in assay [16] was “inactive” each time. The Potency in assay [11] is 31.1 µM (active) and 48.6 µM (active). In addition, in assay [17], the result was inactive.

On to `O=C1O[C@H]([C@@H](O)CO)C(O)=C1O`, for which the Potency entry in [1], in assay [2], in assay [3], in assay [4], in assay [5] and in assay [6] was “inactive” throughout. The Potency entry in [7], in assay [8], in [9], in [10], in assay [12] and in [13] was “inactive” each time. Moreover, the Potency result in assay [14], in [15] and in assay [16] was “inactive” in each case. Further, in [17], the result was inactive.

For `C1=CC2C3C=CC(C3)C2C1` (stereo not drawn), the Potency entry in [2], in [3], in assay [5], in assay [6], in assay [18] and in assay [19] was “inactive” each time. The Potency entry in [8], in assay [9], in assay [10], in [13], in assay [14] and in assay [15] was “inactive” in each case. Further, the Potency entry in [16] is “inactive”. Moreover, the Potency in assay [4] is 54 µM (active). The PLD induction in assay [12] is -3.38% [at 3.15 µM] (inactive). Moreover, the compound was classed as inactive in assay [17].

For the compound `NC(CO)(CO)CO`, the Potency entry in assay [1], in [2], in [3], in assay [4], in [5] and in assay [6] was “inactive” in each case. Further, the Potency entry in [7], in assay [8], in assay [9], in assay [10], in [11] and in [12] was “inactive” throughout. In addition, the Potency result in [13], in [14], in assay [15] and in assay [16] was “inactive” each time. Further, the call in [17] was inactive.

Regarding `C1CCC(C(CC2CCCCN2)C2CCCCC2)CC1` (stereo not drawn), the Potency is 19 µM (active) in [1]; 5.35 µM (active) in assay [3]; 26.8 µM (active) in assay [4]; 8.49 µM (active) in [5]; 16.9 µM (active) in [6]; 23.9 µM (active) in assay [7]. For the same compound, the Potency in assay [8] was 23.9 µM (active); in assay [10], 26.6 µM (active); in [15] it was 13.3 µM (active). In addition, the Potency entry in [2], in [9], in [12], in assay [13] and in [14] was “inactive” each time. Further, the compound was classed as inactive in assay [17].

Take `Oc1ccccc1`: the Potency entry in assay [1], in assay [2], in assay [3], in assay [4], in [5] and in assay [6] was “inactive” in each case. Moreover, the Potency result in assay [7], in assay [8], in [9], in [10], in assay [13] and in assay [14] was “inactive” throughout. For the same compound, the Potency entry in assay [15] and in [16] was “inactive” each time. The PLD induction in [12] is 0.811% [at 7.66 µM] (inactive). The outcome in assay [17] was inactive.

As to `COc1cccc(O)c1O`, the Potency entry in assay [1], in assay [2], in [3], in assay [4], in assay [5] and in assay [7] was “inactive” each time. Moreover, the Potency entry in [8], in assay [10], in assay [20], in assay [11], in assay [13] and in [14] was “inactive” throughout. In addition, the Potency was 63.5 µM (active) in assay [15] and 56.6 µM (active) in assay [16]. The compound was classed as inactive in assay [17].

For the compound `C=C1CC[C@H](O)C/C1=C\C=C1/CCC[C@]2(C)[C@@H]([C@H](C)CCCC(C)C)CC[C@@H]12`, the Potency result in [1], in [2], in assay [3], in assay [4], in assay [5] and in [7] was “inactive” each time. Moreover, the Potency entry in assay [8], in assay [9], in [10], in [12], in assay [13] and in [14] was “inactive” in each case. Also, the Potency in [6] is 43.2 µM (active). Moreover, in [17], the call was inactive.

Take `CCOC(N)=O`: the Potency result in assay [1], in assay [2], in [3], in assay [4], in assay [5] and in assay [6] was “inactive” each time. Also, the Potency result in [7], in [8], in assay [9], in assay [10], in assay [11] and in assay [12] was “inactive” in each case. Besides, the Potency entry in assay [13], in assay [14], in [15] and in [16] was “inactive” in each case. For the same compound, the compound was classed as inactive in assay [17].

As for `COc1ccc(OC(F)(F)F)cc1CN[C@H]1CCCN[C@H]1c1ccccc1`, the Potency entry in assay [2], in assay [13] and in assay [14] was “inactive” throughout. The Potency is 49 µM (active) in assay [3]; 54.9 µM (active) in assay [5]; 43.6 µM (active) in assay [6]; 48.6 µM (active) in assay [10]; 48.6 µM (active) in assay [15]; 61.1 µM (active) in assay [16]. Besides, in [17], the compound was classed as inactive.
